From PubChem BioAssay (NCATS) come the findings set out here.

Several values for one entry are separate records, joined by “and”; a condition that tells them apart may be missing. Identical values can stand only once. Records with an inconclusive call do not appear. Some compounds were tested as several samples or in several runs, with calls that do not always agree. Activity calls are given as the source filed them. Calls follow the shape of the dose curve; as a rule, active = well fitted curve in the direction sought with a large enough effect; inconclusive = small, poorly fitted or top-dose-only effect, or another doubt; inactive = no such curve, though single readings can be large; an effect the other way counts as inactive or inconclusive.

Assay [1] can be described thus: Cellular Toxicity (caspase-3) H-4-II-E (AID 663).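 Also: cells exposed to compound for 16 hr before readout.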 The following applies: H-4-II-E rat hepatoma, scaled: DMSO 0%, 100 µM tamoxifen 100%; at 92.2 µM (top of the series). In a few lines: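 Caspase 3/7 activation measured by luminescent aminoluciferin substrate cleavage after 16 hr compound treatment of H-4-II-E cells in complete medium. Increase normalized between DMSO (basal) and 100 uM tamoxifen (100%); Hill-equation AC50 from concentration-response.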

The nature of assay [2]: Cellular Toxicity (caspase-3) Hek293 (AID 664).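 Also: cells exposed to compound for 16 h at 37 °C before readout.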 The following applies: HEK293 caspase-3 activation, DMSO = 0%, 100 µM tamoxifen = 100%; at 92.2 µM (top of the series). In a few lines: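 Concentration-response qHTS: caspase 3/7 activation measured by luminescent aminoluciferin substrate cleavage after 16 h compound exposure of Hek 293 cells. AC50 from Hill equation, with DMSO as basal and 100 uM tamoxifen as 100%.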

The nature of assay [3]: Cellular Toxicity (caspase-3) N2a (AID 665).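 Also: compound exposure lasted 16 h at 37 °C before readout.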 The following applies: Potency: caspase-3 activation. The essentials:
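Caspase-3/7 activation measured as luminescence from Caspase-Glo reagent (1 h, room temperature) after 16 h compound exposure of mouse N2a cells. AC50 values from Hill-equation concentration-response, scaled between DMSO and 10 uM staurosporine.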

Assay [4] can be described thus: Cellular Toxicity (caspase-3) NIH 3T3 (AID 666).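 Also: caspase signal read after 16 h compound exposure.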 In a few lines: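 Caspase-Glo 3/7 luminescence reported caspase activation in 1000 NIH 3T3 cells/well after 16 h compound exposure at 37 C. DMSO set basal and 100 uM tamoxifen set 100% stimulation; concentration-response modeled with the Hill equation for AC50.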
The nature of assay [5]: Cellular Toxicity (caspase-3) Renal Proximal Tubule (AID 667).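 Also: cells exposed to compound for 16 hours at 37 °C before detection; 0% = DMSO basal and 100% = 10 µM staurosporine.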 The following applies: Potency: caspase-3 activation. The essentials: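 Primary rat proximal tubule cells, 1000/well, 5 h plating at 37 °C, then compound 16 h at 37 °C. Caspase-Glo 3/7 reagent, 1 h RT, luminescence. Normalized to DMSO (basal) and 10 uM staurosporine (100%); Hill-fit AC50.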
Assay [6] is described as follows: Cell Viability - LYMP2-001 (AID 921).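 Also: 0% = DMSO only and full inhibition = tetraoctylammonium bromide control wells; nearly all actives have a fitted effect of over 70% in size.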 The essentials:
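Human lymphoblastoid cells (Coriell), 2500 per well, were preincubated 5 hr at 37 C, then exposed to compounds in complete medium for 24 hr at 37 C. Cellular ATP was read by CellTiter-Glo luminescence; AC50 from Hill fits of concentration-response data.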

Assay [7] addresses Cytochrome P450 3A4 (Homo sapiens) (UniProt P08684). The assay is described as follows: qHTS Assay for Activators of Cytochrome P450 3A4 (AID 885). Also: nearly all actives have a fitted effect of over 65% in size. In a few lines:
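Using 20nM recombinant human CYP3A4 in potassium phosphate (200mM), substrate Luciferin-PPXE at 25uM, luminescent luciferin detection followed a 60-min RT NADPH reaction; data scaled to 57 uM ketoconazole.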
(In general: In qHTS, concentration-response curves come from the screen itself.)

Assay [8] is described as follows: Confirmation and Secondary Assay for Modulators of Hemoglobin Beta Chain Splicing at IVS2 654 locus (AID 910).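 Also: HeLa cells stably carrying EGFP split by mutant beta-globin IVS2-654 intron; per-well total GFP intensity by laser scanning cytometry after 2-day treatment; % of control where 0% means no effect.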 The essentials: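 Readout: per-well total peak green fluorescence (488 nm ex, 500–520 nm em) from objects 5–250 µm, reflecting correct splicing of an EGFP-654 reporter. Compounds were applied for 2 days at 37 °C to overnight-plated HeLa EGFP-654 cells; controls were DMSO and 500 nM IVS2-654 PNA.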

A short description of assay [9]: Confirmation and Secondary Assay for Modulators of Hemoglobin Beta Chain Splicing at IVS2 705 locus (AID 930).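 Also: HeLa cells stably expressing the EGFP-705 splicing reporter; GFP fluorescence per well restored by corrected splicing of the IVS2-705 intron in EGFP; % of control where 0% means no effect.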 The essentials:
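HeLa IVS2-705 EGFP reporter cells, 500/well, compound 2 d at 37C; correct splicing yields fluorescent EGFP. Control: 500 nM antisense PNA. Read-out: total peak GFP intensity.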

In assay [10] the target is Guanine nucleotide-binding protein G(i) subunit alpha-1 (Homo sapiens) (UniProt P63096). The assay is described as follows: qHTS Assay for Inhibitors of RGS12 GoLoco Motif Activity (Green Fluorophore) (AID 879).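 Also: 0% = labeled peptide with Gαi1 and full inhibition = labeled peptide alone without protein; negative values mean loss of peptide binding seen as reduced polarization.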 The essentials: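 A drop in FITC polarization marked displacement of the FITC-tagged RGS12 GoLoco peptide (10 nM) from Gαi1 (50 nM). Compounds were incubated 10 min at room temperature in Tris pH 7.5 buffer containing 150 mM NaCl, 0.1 mM GDP and 0.05% NP40; unlabeled peptide titration served as control.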
Sequence of Guanine nucleotide-binding protein G(i) subunit alpha-1 (Homo sapiens) (P63096 whole entry, looked up): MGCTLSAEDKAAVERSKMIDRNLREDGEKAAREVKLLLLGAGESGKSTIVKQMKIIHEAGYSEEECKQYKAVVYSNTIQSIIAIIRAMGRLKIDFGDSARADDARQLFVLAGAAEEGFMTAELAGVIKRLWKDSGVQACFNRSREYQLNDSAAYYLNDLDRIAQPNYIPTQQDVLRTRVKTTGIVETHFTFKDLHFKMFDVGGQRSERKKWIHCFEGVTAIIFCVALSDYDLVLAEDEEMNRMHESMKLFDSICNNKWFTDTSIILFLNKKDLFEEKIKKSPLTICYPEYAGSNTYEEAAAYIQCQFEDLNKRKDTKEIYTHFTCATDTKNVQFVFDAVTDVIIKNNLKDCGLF

The target of assay [11] is Cytochrome P450 2D6 (Homo sapiens) (UniProt P10635). The assay is described as follows: qHTS Assay for Inhibitors and Substrates of Cytochrome P450 2D6 (AID 891).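 Also: luciferin methyl ether substrate demethylated by CYP2D6 with NADPH regeneration; % is scaled to controls: 0 for no effect and ±100 for the full control effect; nearly all actives have a fitted effect of over 60% in size.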 The essentials: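 Luminescent read-out of luciferin formed by 5 nM human CYP2D6 demethylating 30 uM Luciferin-ME EGE (Km level) over 60 min at room temperature after NADPH regeneration addition. Data normalized to full inhibition by 1.43 uM quinidine.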
Sequence of Cytochrome P450 2D6 (Homo sapiens) (P10635 whole entry, looked up): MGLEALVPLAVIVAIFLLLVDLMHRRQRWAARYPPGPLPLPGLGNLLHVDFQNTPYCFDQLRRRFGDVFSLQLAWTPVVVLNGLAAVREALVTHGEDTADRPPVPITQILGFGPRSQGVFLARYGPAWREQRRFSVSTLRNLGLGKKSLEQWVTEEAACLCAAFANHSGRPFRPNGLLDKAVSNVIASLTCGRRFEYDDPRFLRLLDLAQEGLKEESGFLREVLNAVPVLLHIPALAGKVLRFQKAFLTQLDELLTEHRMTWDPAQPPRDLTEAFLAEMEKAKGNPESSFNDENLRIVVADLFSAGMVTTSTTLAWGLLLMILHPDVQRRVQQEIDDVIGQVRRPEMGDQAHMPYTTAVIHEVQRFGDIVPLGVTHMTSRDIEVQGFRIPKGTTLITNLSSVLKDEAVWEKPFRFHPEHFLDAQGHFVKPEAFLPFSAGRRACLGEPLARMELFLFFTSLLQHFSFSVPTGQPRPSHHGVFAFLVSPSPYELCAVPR

Assay [12] has as its target Cytochrome P450 2C19 (Homo sapiens) (UniProt P33261). The assay is described as follows: qHTS Assay for Inhibitors and Substrates of Cytochrome P450 2C19 (AID 899). Also: nearly all actives have a fitted effect of over 60% in size. Also: potency is read from the fitted curve at half-maximal effect. The essentials: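 Reactions contain 5nM enzyme, 10uM Luciferin-H EGE (KM) and 50mM KPO4; compound preincubates 10 min at 37C, NADPH regeneration starts turnover for 60 min. Luminescence after detection reagent gives activity.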

The nature of assay [13]: qHTS Assay for Identification of Small Molecule Agonists for Thrombopoietin (TPO) Signaling Pathway (AID 917). Also: potency is read from the fitted curve at half-maximal effect. In a few lines:
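First, Ba/F3 cells with human TPO receptor were held overnight without IL-3. Next, compounds and TPO (26 pM final) were added. After 24 hrs at 37 C, luciferase detection reagent was added and luminescence measured following 10 min at room temperature.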

For assay [14], the target named is Muscarinic acetylcholine receptor M1 (Rattus norvegicus) (UniProt P08482). The assay is described as follows: qHTS Assay for Antagonists of Acetylcholine Muscarinic M1 Receptor: Measurement of IP-One Response (AID 944). Also: nearly all actives have a fitted effect of over 75% in size. In a few lines: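 IP1 accumulation measured via TR-FRET between d2-IP1 and Eu-cryptate anti-IP1 antibody after carbachol (200 nM, EC80) stimulation for 30 min; rat M1-transfected CHO cells received compound 10 min before agonist.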
Sequence of Muscarinic acetylcholine receptor M1 (Rattus norvegicus) (P08482 whole entry, looked up): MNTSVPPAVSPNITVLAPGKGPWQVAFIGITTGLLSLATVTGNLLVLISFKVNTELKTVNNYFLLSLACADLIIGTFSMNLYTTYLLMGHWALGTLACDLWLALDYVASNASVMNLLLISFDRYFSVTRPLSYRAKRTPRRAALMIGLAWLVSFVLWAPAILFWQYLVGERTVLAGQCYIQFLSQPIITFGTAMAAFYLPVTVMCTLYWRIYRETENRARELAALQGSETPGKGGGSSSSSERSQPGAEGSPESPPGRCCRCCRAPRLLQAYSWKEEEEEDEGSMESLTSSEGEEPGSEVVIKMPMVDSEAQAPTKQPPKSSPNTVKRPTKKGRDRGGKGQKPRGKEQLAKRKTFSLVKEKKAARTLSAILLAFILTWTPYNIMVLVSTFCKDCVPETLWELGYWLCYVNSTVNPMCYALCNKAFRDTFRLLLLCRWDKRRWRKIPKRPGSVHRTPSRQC

For assay [15], the target named is Cytochrome P450 3A4 (Homo sapiens) (UniProt P08684). The assay is described as follows: qHTS Assay for Inhibitors and Substrates of Cytochrome P450 3A4 (AID 884). Also: nearly all actives have a fitted effect of over 50% in size. Also: potency is read from the fitted curve at half-maximal effect. In a few lines: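 Luminescent readout of luciferin produced by CYP3A4 (20 nM) dealkylation of Luciferin-PPXE, 25 uM (its KM). NADPH-driven reaction ran 60 min at RT after 10 min compound preincubation; data scaled to 57 uM ketoconazole as 100% inhibition.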
Sequence of Cytochrome P450 3A4 (Homo sapiens) (P08684 whole entry, looked up): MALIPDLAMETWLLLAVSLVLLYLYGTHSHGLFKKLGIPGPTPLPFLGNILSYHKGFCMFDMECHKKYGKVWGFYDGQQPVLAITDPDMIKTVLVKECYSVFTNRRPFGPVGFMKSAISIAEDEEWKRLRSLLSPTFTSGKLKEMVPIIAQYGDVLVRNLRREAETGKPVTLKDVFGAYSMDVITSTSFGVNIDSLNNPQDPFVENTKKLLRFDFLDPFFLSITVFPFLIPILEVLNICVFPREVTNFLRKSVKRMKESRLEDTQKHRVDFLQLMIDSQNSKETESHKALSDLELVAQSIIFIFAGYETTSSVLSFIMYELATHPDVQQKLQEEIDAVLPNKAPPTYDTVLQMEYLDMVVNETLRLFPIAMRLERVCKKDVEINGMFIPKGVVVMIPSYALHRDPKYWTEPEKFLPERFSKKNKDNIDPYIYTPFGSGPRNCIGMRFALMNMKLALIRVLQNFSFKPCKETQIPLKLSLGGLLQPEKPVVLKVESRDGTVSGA

Sequence of Cytochrome P450 2C19 (Homo sapiens) (P33261 whole entry, looked up): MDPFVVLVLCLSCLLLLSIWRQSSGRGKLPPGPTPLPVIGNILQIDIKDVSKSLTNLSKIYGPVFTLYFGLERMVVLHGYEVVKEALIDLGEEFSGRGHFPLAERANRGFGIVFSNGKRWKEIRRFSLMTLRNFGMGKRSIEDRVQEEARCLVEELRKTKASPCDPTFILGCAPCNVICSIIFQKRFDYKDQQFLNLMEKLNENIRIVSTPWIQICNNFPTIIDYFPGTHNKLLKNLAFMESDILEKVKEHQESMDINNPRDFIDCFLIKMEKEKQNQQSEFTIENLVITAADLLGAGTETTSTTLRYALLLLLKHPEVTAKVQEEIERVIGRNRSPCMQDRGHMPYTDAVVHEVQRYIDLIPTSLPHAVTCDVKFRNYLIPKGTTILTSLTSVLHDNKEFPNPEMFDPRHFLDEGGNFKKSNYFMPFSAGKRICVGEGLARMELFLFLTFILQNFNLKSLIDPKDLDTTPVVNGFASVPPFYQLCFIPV

In the case of `CC1(C)S[C@@H]2[C@H](NC(=O)[C@H](N)c3ccccc3)C(=O)N2[C@H]1C(=O)O`, the values for the caspase-3 activation in [1] and in [2] were 0.54% (inactive) and -0.638% (inactive), respectively. Further, the Potency entry in [3], in assay [4], in [5] and in [6] was “inactive” throughout.
On to `C#C[C@]1(O)CC[C@H]2[C@@H]3CCc4cc(O)ccc4[C@H]3CC[C@@]21C`, for which the caspase-3 activation in [1] was 3.92% (inactive); in [2], -0.747% (inactive). Further, the Potency result in assay [3], in assay [4], in assay [5], in assay [7] and in assay [6] was “inactive” each time.
For `CC(C)NCC(O)COc1cccc2ccccc12` (configuration not stated), the values for the caspase-3 activation in [1] and in [2] were 12.6% (inactive) and 0.268% (inactive), respectively. The Potency entry in assay [3], in assay [4], in [5] and in [6] was “inactive” in each case. Moreover, the result in [8] and in assay [9] was inactive.
As for `Nc1ccc(O)c([N+](=O)[O-])c1`, the caspase-3 activation in [1] is 4.05% (inactive); in [2], 0.408% (inactive). In addition, the Potency result in assay [3], in assay [4], in assay [5] and in assay [6] was “inactive” throughout.
Turning to `CCCOC(=O)c1ccc(O)cc1`, the caspase-3 activation is 1.99% (inactive) and 0.213% (inactive) in [1]; 0.939% (inactive) and -1.18% (inactive) in assay [2]. In addition, the Potency entry in [3], in assay [4], in assay [5] and in [6] was “inactive” in each case.
Regarding `O=C(Nc1ccccc1)c1cc([N+](=O)[O-])ccc1Cl`, in assay [10], the compound was called inactive. For the same compound, the Potency result in [7], in assay [11] and in assay [14] was “inactive” each time. In addition, the Potency result is “inactive and 794 nM (active)” in [12]; 1580 nM (active) in assay [13].
On to `Nc1ccc([N+](=O)[O-])cc1O`, for which the caspase-3 activation in assay [1] was 2.85% (inactive); in [2] it was -2.49% (inactive). Also, the Potency entry in assay [3], in assay [4], in assay [5], in assay [15] and in [6] was “inactive” in each case.
`CNCC[C@H](Oc1ccc(C(F)(F)F)cc1)c1ccccc1`: the outcome in assay [10] was inactive.
On to `NCCO`, for which the caspase-3 activation in assay [1] was -0.037% (inactive); in [2], -4.95% (inactive). For the same compound, the Potency result in assay [3], in assay [4], in [5] and in assay [6] was “inactive” each time.
Regarding `O=C(O)/C=C\C(=O)O`, the caspase-3 activation in [1] is 0.648% (inactive); in [2] it was -1.35% (inactive). For the same compound, the Potency entry in assay [3], in assay [4], in assay [5] and in [6] was “inactive” throughout.
For the compound `Oc1ccccc1O`, the caspase-3 activation in assay [2] was 7.91% (inactive). The Potency entry in assay [3], in assay [5], in assay [11] and in assay [12] was “inactive” throughout. Besides, the outcome in [10] was inactive.
On to `Ic1ccc(N2CCN(Cc3c[nH]c4ncccc34)CC2)cc1`, for which the outcome in [10] was inactive. The Potency entry in assay [7] is “inactive”.
On to `CCCn1c(=O)c2[nH]c(-c3ccc(OCC(=O)NCCN)cc3)nc2n(CCC)c1=O`, for which, in [10], the call was inactive. In addition, the Potency in assay [15] was 2510 nM (active). Moreover, the Potency entry in assay [7] and in assay [13] was “inactive” throughout.
As to `O=c1cc(-c2ccccc2)oc2ccccc12`, the caspase-3 activation in assay [1] is -0.716% (inactive); in assay [2], -5.01% (inactive). The Potency result in assay [3], in [4], in [5] and in assay [6] was “inactive” throughout.
